Here are results for 45 compounds from PubChem BioAssay (Tox21).

Experiment [1] addresses Acetylcholinesterase (Homo sapiens) (UniProt P22303). As to the kind of experiment: Acetylcholinesterase (AChE) small molecule antagonists: colormetric cell-based qHTS assay (AID 1347395). Also: nearly all actives have a fitted effect of over 30% in size. Also: potency is read from the fitted curve at half-maximal effect. To be noted: SH-SY5Y cells AChE activity, colorimetric (Ellman); series mostly up to 115 µM. In outline: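 AChE inhibition read colorimetrically via DTNB–thiocholine in SH-SY5Y cells. Compound 30 min, substrate 90 min, both 37 C.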
In general terms: In qHTS, concentration-response curves come from the screen itself.

The target is the same in experiment [2]. Description: Acetylcholinesterase (AChE) small molecule antagonists: enzyme-based qHTS assay (AID 1347397). Also: nearly all actives have a fitted effect of over 55% in size. Conditions: Potency: AChE enzyme activity inhibition; outcome: AChE enzyme activity inhibition; series mostly up to 115 µM. Summed up:
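Enzyme inhibition was scored from DTNB-detected thiocholine formed by recombinant human AChE acting on acetylthiocholine. The 30 min compound preincubation and 10 min substrate reaction were both run at room temperature, with DMSO as vehicle control.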

Experiment [3] shares this target. As to the kind of experiment: Acetylcholinesterase (AChE) small molecule antagonists: fluorescence cell-based qHTS assay (AID 1347398). Also: nearly all actives have a fitted effect of over 50% in size. Also: potency is read from the fitted curve at half-maximal effect. To be noted: SH-SY5Y cells; Potency: AChE activity; outcome: AChE activity; series mostly up to 115 µM. In outline:
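Endogenous acetylcholinesterase of SH-SY5Y neuroblastoma cells is measured in situ. After overnight attachment and 30 min compound exposure, cells receive acetylthiocholine and Thiolite Green; fluorescence is read after 40 min at room temperature.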

The target is the same in experiment [4]. Description: Acetylcholinesterase (AChE) small molecule antagonists: enzyme-based qHTS assay with human liver microsomes (AID 1347399). Also: nearly all actives have a fitted effect of over 60% in size. To be noted: Potency: qHTS inhibition; outcome: qHTS inhibition; series mostly up to 115 µM. In outline: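 Recombinant human AChE (50 mU/mL in the enzyme mix) and human liver microsomes (0.25 mg/mL final) were preincubated with compound and NADPH (0.25 mg/mL final) for 30 min at 37 C. Acetylthiocholine/DTNB was then added; thiocholine was read colorimetrically after 10 min at room temperature.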

Values without a mark were called inactive. Records with an inconclusive call do not appear. Active and inactive are the calls of the source. Calls follow the shape of the full dose curve.
% is scaled to controls: 0 for no effect and ±100 for the full control effect.

Chain of Acetylcholinesterase (Homo sapiens) (P22303 whole entry, looked up): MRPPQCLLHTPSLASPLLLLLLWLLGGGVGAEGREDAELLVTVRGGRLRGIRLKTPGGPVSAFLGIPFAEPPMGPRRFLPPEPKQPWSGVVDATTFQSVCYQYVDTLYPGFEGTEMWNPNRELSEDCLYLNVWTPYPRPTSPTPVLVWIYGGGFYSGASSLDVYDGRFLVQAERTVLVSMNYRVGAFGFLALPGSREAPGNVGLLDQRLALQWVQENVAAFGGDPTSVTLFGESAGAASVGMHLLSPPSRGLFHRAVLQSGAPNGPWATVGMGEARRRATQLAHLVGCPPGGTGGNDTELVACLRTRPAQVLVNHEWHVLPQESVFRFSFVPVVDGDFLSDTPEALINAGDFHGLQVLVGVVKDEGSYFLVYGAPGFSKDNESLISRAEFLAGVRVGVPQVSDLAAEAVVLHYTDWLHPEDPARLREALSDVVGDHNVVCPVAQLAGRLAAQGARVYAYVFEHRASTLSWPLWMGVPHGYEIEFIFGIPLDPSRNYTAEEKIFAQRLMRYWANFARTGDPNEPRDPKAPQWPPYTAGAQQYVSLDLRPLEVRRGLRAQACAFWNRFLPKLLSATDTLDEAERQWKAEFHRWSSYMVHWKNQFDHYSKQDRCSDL

On to `c1ccc(C[P+](c2ccccc2)(c2ccccc2)c2ccccc2)cc1`, for which, in experiment [1], the Potency is 71 µM (active).
With `NNC(=O)CCCCC(=O)NN`, the Potency result in experiment [1], in experiment [2] and in experiment [3] was “inactive” in each case.
Take `Cc1ccco1`: the Potency entry in experiment [1], in experiment [2] and in experiment [3] was “inactive” throughout.
As to `Nc1nnc(-c2ccc([N+](=O)[O-])o2)o1`, the Potency result in experiment [1], in experiment [2] and in experiment [3] was “inactive” each time.
As for `O=S(=O)(O)c1ccc(Nc2nc(Nc3ccc(/C=C/c4ccc(Nc5nc(Nc6ccc(S(=O)(=O)O)cc6)nc(N(CCO)CCO)n5)cc4S(=O)(=O)O)c(S(=O)(=O)O)c3)nc(N(CCO)CCO)n2)cc1`, the Potency entry in experiment [1], in experiment [2] and in experiment [3] was “inactive” throughout.
For `CCCCCCCCc1ccc(S(=O)(=O)O)cc1`, the Potency entry in experiment [1], in experiment [2] and in experiment [3] was “inactive” each time.
In the case of `CCOC(=O)CC(C)O` (centres undefined), the Potency result in experiment [1], in experiment [2] and in experiment [3] was “inactive” each time.
Take `N[C@@H](CSCCCO)C(=O)O`: the activity, negative = inhibition in experiment [1] is -1.97% [at 23.6 µM]. Besides, the activity change, negative = inhibition was 1.52% [at 23.6 µM] in experiment [2] and 1.96% [at 23.8 µM] in experiment [3].
Consider `CCCCCCOc1ccc(N)cc1`, for which the Potency entry in experiment [1], in experiment [2] and in experiment [3] was “inactive” each time.
Take `CCN(CC)CCOc1ccccc1C(=O)CCc1ccccc1`: the Potency result in experiment [1] and in experiment [2] was “inactive” in each case.
Turning to `Cc1ccccc1N1C(=O)c2cc(S(N)(=O)=O)c(Cl)cc2NC1C` (centres undefined), the Potency result in experiment [1], in experiment [2] and in experiment [3] was “inactive” each time.
On to `O=C(CS(=O)Cc1ccco1)NC/C=C\COc1cc(CN2CCCCC2)ccn1` (centres undefined), for which the Potency in experiment [1] is 38.9 µM (active).
As to `CC(C)(C)c1ccccc1`, the Potency entry in experiment [1] and in experiment [2] was “inactive” throughout.
With `CCN(CC)c1ccc2c(-c3ccc(S(=O)(=O)O)cc3S(=O)(=O)[O-])c3ccc(=[N+](CC)CC)cc-3oc2c1`, the Potency entry in experiment [1] and in experiment [2] was “inactive” throughout. Besides, the Potency in experiment [3] is 41.2 µM (active).
On to `O=c1[nH][nH]c(=O)c2cc([N+](=O)[O-])ccc12`, for which the Potency entry in experiment [1], in experiment [2] and in experiment [3] was “inactive” each time.
With `CCCOC(=O)c1ccc(N)cc1`, the Potency entry in experiment [1], in experiment [2] and in experiment [3] was “inactive” each time.
On to `CC(C)C(O)C(C)(C)CO` (centres undefined), for which the Potency entry in experiment [1], in experiment [2] and in experiment [3] was “inactive” each time.
For `CCCCC/C=C/CC1CC(=O)OC1=O` (centres undefined), the Potency entry in experiment [1], in experiment [2] and in experiment [3] was “inactive” each time.
For `O=C(O)CNC(=O)CNC(=O)CNC(=O)CSC(=O)c1ccccc1`, the Potency result in experiment [1], in experiment [2] and in experiment [3] was “inactive” throughout.
For the compound `Oc1ccc(Cl)cc1C1CCCC1`, the Potency result in experiment [1], in experiment [2] and in experiment [3] was “inactive” in each case.
In the case of `S=C(SSSSSSC(=S)N1CCCCC1)N1CCCCC1`, the activity, negative = inhibition in experiment [1] was -0.568% [at 23.6 µM]. Besides, the activity change, negative = inhibition was 0.13% [at 23.6 µM] in experiment [2] and -3% [at 23.8 µM] in experiment [3].
Consider `CCOC(=O)OC(=O)OCC`, for which the Potency entry in experiment [1], in experiment [2], in experiment [3] and in experiment [4] was “inactive” in each case.
Take `COc1cccc(OC)c1C(=O)O`: the Potency result in experiment [1], in experiment [2] and in experiment [3] was “inactive” each time.
Regarding `O=S1(=O)CCCC1`, the Potency entry in experiment [1], in experiment [2] and in experiment [3] was “inactive” each time.
Consider `C=CCOCC(O)CO` (centres undefined), for which the Potency result in experiment [1], in experiment [2], in experiment [3] and in experiment [4] was “inactive” in each case.
As for `CCc1ccc(O)c(OC)c1`, the Potency result in experiment [1], in experiment [2] and in experiment [3] was “inactive” throughout.
For `[O-][n+]1ccc(Cl)cc1`, the Potency result in experiment [1], in experiment [2], in experiment [3] and in experiment [4] was “inactive” throughout.
For `CC(C)=CCC/C(C)=C/COC=O`, the Potency result in experiment [1], in experiment [2], in experiment [3] and in experiment [4] was “inactive” throughout.
As for `CCCCC(CC)COC(=O)c1ccccc1O` (centres undefined), the Potency entry in experiment [1], in experiment [2], in experiment [3] and in experiment [4] was “inactive” throughout.
On to `CO[Si](CCCCl)(OC)OC`, for which the Potency entry in experiment [1], in experiment [2] and in experiment [3] was “inactive” in each case.
`C#CC(O)CCCCC` (centres undefined): the Potency entry in experiment [1], in experiment [2] and in experiment [3] was “inactive” each time.
For `C=C(C)C(=O)OCCC(F)(F)C(F)(F)C(F)(F)C(F)(F)C(F)(F)C(F)(F)F`, the Potency result in experiment [1], in experiment [2] and in experiment [3] was “inactive” throughout.
In the case of `CCC(C)c1ccccc1` (centres undefined), the Potency result in experiment [1], in experiment [2], in experiment [3] and in experiment [4] was “inactive” throughout.
In the case of `CN1CCCC1`, the Potency entry in experiment [1], in experiment [2] and in experiment [3] was “inactive” each time.
In the case of `O=C(O)c1ccc(O)c(O)c1`, the Potency entry in experiment [1], in experiment [2] and in experiment [3] was “inactive” each time.
Take `CC(C)OC(=O)c1ccccc1C(=O)OC(C)C`: the Potency entry in experiment [1], in experiment [2] and in experiment [3] was “inactive” each time.
For the compound `CC1(c2ccccc2)OC(C(=O)O)=CC1=O` (centres undefined), the Potency result in experiment [1], in experiment [2] and in experiment [3] was “inactive” each time.
`Cc1cccc([N+](=O)[O-])c1C(=O)O`: the Potency entry in experiment [1], in experiment [2] and in experiment [3] was “inactive” throughout.
`O=c1c2ccccc2nnn1CCl`: the Potency result in experiment [1], in experiment [2] and in experiment [3] was “inactive” in each case.
Take `[K+]`: the Potency result in experiment [1], in experiment [2], in experiment [3] and in experiment [4] was “inactive” in each case.
On to `O=C(c1ccccc1)C1CCC1`, for which the Potency entry in experiment [1], in experiment [2] and in experiment [3] was “inactive” throughout.
Consider `COC(=O)C(C)(C)C`, for which the Potency result in experiment [1], in experiment [2], in experiment [3] and in experiment [4] was “inactive” each time.
Take `CCCCCCCC/C=C\CCCCCCCC(=O)N(CCO)CCO`: the Potency result in experiment [1] and in experiment [2] was “inactive” throughout. In experiment [3], the Potency was 19.9 µM (active).
With `Nc1cccc2c(=O)[nH][nH]c(=O)c12`, the Potency entry in experiment [1], in experiment [2], in experiment [3] and in experiment [4] was “inactive” each time.
For the compound `O=C1OC(=O)c2cc(Oc3ccc4c(c3)C(=O)OC4=O)ccc21`, the Potency result in experiment [1], in experiment [2], in experiment [3] and in experiment [4] was “inactive” in each case.
